Results filed as inconclusive are left out. Where a call stands in place of a potency, no number is given. Values without a mark were called inactive. Active and inactive are the calls of the source. The call rests on the fitted dose curve; in most records, active means well fitted curve in the direction sought with a large enough effect in the repeat runs; inconclusive means weak or mixed curves; inactive means no such curve, though single readings can be large; an effect the other way counts as inactive or inconclusive.
Assays:
[1] = target: Cytochrome P450 2D6 (Homo sapiens) (UniProt P10635); assay: Cytochrome P450 Family 2 Subfamily D Member 6 (CYP2D6) small molecule antagonists: luciferase reporter qHTS assay (AID 1671196); further: nearly all actives have a fitted effect of over 50% in size; further: potency means the concentration at half of the fitted maximal effect; on activity change, negative = inhibition: series mostly up to about 120 µM
In short: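 Test chemicals meet CYP2D6 plus proluciferin substrate (10 min, RT); NADPH regenerating solution then drives turnover for 1 h. Detection reagent halts the reaction; luminescence measured after 20 min.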

[2] = target: Cytochrome P450 2C19 (Homo sapiens) (UniProt P33261); assay: Cytochrome P450 Family 2 Subfamily C Member 19 (CYP2C19) small molecule antagonists: luciferase reporter qHTS assay (AID 1671197); further: nearly all actives have a fitted effect of over 65% in size; further: potency means the concentration at half of the fitted maximal effect; on activity change, negative = inhibition: series mostly up to about 120 µM
In short: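 First, compounds are pinned into enzyme-substrate mix and held 10 min at room temperature. Second, NADPH regeneration solution is added and plates incubate 1 h at 37C. Third, detection reagent is added and luminescence read after 20 min.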

[3] = target: Cytochrome P450 2C9 (Homo sapiens) (UniProt P11712); assay: Cytochrome P450 Family 2 Subfamily C Member 9 (CYP2C9) small molecule antagonists: luciferase reporter qHTS assay (AID 1671198); further: nearly all actives have a fitted effect of over 50% in size; further: potency means the concentration at half of the fitted maximal effect; on activity change, negative = inhibition: series mostly up to about 120 µM
In short: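 Enzyme-substrate mix preincubated with compound 10 min at room temperature; reaction started with NADPH regeneration solution, 1 h 37C. Luminescent luciferin product read after 20 min detection reagent.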

[4] = target: Cytochrome P450 1A2 (Homo sapiens) (UniProt P05177); assay: Cytochrome P450 Family 1 Subfamily A Member 2 (CYP1A2) small molecule antagonists: luciferase reporter qHTS assay (AID 1671199); further: nearly all actives have a fitted effect of over 50% in size; further: potency means the concentration at half of the fitted maximal effect; on activity change, negative = inhibition: series mostly up to about 120 µM
In short: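 Steps: enzyme-substrate mix dispensed; test compounds and furafylline control pinned in; 10 min room temperature; NADPH regeneration solution added, 1 h; reaction stopped with luciferin detection reagent; luminescence read after 20 min.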

[5] = target: Voltage-gated inwardly rectifying potassium channel KCNH2 (Homo sapiens) (UniProt Q12809); assay: Human Ether-a-go-go-Related Gene (hERG) channel small molecule antagonists: fluorescence cell-based qHTS assay (AID 1671200);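 further: hERG-expressing U2OS cells given a thallium stimulus after FluxOR II dye loading; series mostly up to about 77 µM; nearly all actives have a fitted effect of over 50% in size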
In short: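 Fluorescence at 540 nm emission (480 nm excitation) was recorded kinetically for 2 min at 1-second intervals once the thallium-containing stimulus reached cells previously loaded with FluxOR II dye.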

[6] = target: Cytochrome P450 3A4 (Homo sapiens) (UniProt P08684); assay: Cytochrome P450 Family 3 Subfamily A Member 4 (CYP3A4) small molecule antagonists: luciferase reporter qHTS assay (AID 1671201); further: nearly all actives have a fitted effect of over 50% in size; further: potency means the concentration at half of the fitted maximal effect; on activity change, negative = inhibition: series mostly up to about 120 µM
In short: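 qHTS, 1536-well. CYP3A4 + proluciferin substrate, cpd 10 min RT → NADPH regen 1 h RT → detection reagent 20 min → luminescence (RLU). Ketoconazole positive control.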

Cytochrome P450 2D6 (Homo sapiens), sequence (P10635 whole entry, looked up): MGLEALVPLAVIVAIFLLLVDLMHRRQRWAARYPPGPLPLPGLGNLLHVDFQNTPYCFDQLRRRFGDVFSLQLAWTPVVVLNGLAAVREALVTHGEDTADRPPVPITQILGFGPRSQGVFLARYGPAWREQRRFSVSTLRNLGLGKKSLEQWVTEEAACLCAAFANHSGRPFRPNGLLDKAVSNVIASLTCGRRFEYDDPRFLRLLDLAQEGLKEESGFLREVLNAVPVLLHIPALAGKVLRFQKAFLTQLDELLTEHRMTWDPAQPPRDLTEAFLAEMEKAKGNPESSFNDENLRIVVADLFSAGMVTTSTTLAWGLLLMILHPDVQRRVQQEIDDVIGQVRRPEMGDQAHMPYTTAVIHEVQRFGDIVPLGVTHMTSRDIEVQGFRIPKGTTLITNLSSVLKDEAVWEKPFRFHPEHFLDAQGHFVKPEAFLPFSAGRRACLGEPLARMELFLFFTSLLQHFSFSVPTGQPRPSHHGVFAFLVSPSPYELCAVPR
Cytochrome P450 2C19 (Homo sapiens), sequence (P33261 whole entry, looked up): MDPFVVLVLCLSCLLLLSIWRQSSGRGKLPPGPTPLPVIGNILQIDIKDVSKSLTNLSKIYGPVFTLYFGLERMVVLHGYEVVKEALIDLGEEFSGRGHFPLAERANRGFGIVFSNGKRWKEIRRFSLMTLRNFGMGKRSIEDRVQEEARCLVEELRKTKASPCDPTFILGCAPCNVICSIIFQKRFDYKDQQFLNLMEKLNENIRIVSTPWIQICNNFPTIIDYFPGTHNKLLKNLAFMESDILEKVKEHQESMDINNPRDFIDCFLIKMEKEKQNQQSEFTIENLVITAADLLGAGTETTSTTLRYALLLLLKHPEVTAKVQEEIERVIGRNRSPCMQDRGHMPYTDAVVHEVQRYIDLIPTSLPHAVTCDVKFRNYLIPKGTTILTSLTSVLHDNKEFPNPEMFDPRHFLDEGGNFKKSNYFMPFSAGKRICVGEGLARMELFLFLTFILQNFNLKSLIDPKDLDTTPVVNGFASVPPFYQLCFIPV
Cytochrome P450 1A2 (Homo sapiens), sequence (P05177 whole entry, looked up): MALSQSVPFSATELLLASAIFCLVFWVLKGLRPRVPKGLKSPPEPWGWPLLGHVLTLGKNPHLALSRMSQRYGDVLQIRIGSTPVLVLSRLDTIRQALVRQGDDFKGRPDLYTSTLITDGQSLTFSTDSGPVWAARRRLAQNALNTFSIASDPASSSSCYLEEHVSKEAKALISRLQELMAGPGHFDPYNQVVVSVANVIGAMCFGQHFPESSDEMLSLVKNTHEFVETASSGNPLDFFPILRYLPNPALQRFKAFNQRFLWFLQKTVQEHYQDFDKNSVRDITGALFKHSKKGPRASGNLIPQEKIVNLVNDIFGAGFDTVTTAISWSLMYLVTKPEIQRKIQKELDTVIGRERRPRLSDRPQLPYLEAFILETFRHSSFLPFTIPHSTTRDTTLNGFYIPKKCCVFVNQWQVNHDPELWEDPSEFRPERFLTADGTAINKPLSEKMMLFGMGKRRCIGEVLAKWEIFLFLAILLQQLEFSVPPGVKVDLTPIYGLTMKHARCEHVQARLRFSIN
Cytochrome P450 2C9 (Homo sapiens), sequence (P11712 whole entry, looked up): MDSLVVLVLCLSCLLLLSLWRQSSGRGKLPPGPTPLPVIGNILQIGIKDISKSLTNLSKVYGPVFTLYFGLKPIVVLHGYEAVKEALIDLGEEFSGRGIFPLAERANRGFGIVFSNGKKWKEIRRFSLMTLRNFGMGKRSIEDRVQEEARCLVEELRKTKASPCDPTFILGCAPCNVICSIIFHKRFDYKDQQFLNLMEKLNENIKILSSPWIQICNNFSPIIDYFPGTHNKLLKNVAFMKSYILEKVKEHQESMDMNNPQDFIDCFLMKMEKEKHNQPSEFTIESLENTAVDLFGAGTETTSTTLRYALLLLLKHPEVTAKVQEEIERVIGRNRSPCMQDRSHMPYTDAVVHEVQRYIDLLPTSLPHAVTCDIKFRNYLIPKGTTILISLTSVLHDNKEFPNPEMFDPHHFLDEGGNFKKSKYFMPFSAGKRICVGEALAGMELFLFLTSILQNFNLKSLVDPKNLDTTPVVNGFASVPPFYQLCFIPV
Voltage-gated inwardly rectifying potassium channel KCNH2 (Homo sapiens), sequence (Q12809 whole entry, looked up): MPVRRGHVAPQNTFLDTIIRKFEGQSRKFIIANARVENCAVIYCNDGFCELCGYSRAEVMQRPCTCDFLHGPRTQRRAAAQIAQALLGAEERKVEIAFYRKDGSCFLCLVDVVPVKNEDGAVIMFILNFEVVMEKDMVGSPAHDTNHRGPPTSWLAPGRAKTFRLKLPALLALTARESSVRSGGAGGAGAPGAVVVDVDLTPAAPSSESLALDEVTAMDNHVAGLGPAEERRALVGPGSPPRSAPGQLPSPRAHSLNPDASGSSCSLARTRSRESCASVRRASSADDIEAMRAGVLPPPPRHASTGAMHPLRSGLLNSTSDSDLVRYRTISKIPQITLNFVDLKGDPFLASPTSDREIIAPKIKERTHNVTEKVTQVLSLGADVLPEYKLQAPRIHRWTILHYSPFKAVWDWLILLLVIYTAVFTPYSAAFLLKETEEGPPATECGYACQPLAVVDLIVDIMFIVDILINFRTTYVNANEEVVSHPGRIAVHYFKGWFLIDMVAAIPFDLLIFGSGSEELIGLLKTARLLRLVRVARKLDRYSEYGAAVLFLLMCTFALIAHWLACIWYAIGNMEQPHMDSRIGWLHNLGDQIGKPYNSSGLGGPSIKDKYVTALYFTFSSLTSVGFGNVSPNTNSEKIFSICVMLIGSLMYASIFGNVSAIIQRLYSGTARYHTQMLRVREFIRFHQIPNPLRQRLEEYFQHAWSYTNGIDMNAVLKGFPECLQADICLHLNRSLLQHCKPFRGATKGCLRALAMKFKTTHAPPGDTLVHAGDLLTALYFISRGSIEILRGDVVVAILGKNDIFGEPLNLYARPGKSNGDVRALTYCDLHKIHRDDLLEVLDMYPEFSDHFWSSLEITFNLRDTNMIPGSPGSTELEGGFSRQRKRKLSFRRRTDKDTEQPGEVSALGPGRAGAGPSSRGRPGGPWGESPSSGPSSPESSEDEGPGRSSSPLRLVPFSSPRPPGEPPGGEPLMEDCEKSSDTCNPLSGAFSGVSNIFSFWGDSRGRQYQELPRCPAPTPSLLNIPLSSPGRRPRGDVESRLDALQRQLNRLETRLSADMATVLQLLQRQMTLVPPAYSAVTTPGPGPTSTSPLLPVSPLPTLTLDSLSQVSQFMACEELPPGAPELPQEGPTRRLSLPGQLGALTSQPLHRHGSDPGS
Cytochrome P450 3A4 (Homo sapiens), sequence (P08684 whole entry, looked up): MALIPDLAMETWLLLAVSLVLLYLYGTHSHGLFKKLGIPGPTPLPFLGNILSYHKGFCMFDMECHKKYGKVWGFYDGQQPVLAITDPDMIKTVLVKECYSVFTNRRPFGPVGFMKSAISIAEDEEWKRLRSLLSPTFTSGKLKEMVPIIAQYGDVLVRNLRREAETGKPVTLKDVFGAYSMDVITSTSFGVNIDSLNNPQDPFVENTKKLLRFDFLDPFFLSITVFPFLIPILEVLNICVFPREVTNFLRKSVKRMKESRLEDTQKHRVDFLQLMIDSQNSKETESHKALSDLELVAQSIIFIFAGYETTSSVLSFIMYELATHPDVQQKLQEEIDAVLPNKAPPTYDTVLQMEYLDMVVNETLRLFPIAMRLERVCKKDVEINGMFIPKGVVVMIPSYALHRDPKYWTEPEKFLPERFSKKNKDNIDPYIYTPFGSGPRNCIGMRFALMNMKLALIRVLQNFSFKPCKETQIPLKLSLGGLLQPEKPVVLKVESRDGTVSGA

Row | Structure (SMILES) | Potency [1] | Potency [2] | Potency [3] | Potency [4] | Potency [5] | Potency [6] | activity change, negative = inhibition [1] | activity change, negative = inhibition [2] | activity change, negative = inhibition [3] | activity change, negative = inhibition [5] | activity change, negative = inhibition [6]
1 | COc1nc(C)nc(N)n1 | inactive | inactive | inactive | inactive | inactive | inactive |  |  |  |  | 
2 | CCC(=O)c1cccc(Cl)c1 | inactive | inactive | inactive | inactive | inactive | inactive |  |  |  |  | 
3 | CCCCCCC(=O)OCC | inactive | inactive | 71 µM (active) | inactive | inactive | inactive |  |  |  |  | 
4 | O=C(O)C1CCC1 | inactive | inactive | inactive | inactive | inactive | inactive |  |  |  |  | 
5 | CCO[Si](CCCN=C=O)(OCC)OCC | inactive | inactive | inactive | inactive | inactive | 35.6 µM (active) |  |  |  |  | 
6 | CC12CCC(CC1=O)C2(C)C (stereo unspecified) | inactive | inactive | inactive | inactive | inactive | inactive |  |  |  |  | 
7 | CNC(=O)c1c(I)c(NC(=O)CCCCC(=O)Nc2c(I)c(C(=O)O)c(I)c(C(=O)NC)c2I)c(I)c(C(=O)O)c1I | inactive | inactive | inactive | inactive | inactive | inactive |  |  |  |  | 
8 | C=C(C)C(=O)OCCCCCCCCCCCCCCCCCC |  |  |  | inactive |  |  | 2.34% [at 23.6 µM] | -16.6% [at 23.6 µM] | -1.15% [at 23.6 µM] | -0.193% [at 15.8 µM] | 2.34% [at 23.6 µM]
9 | CC1(C)OC(=O)Nc2ccc(Br)cc21 | inactive | 17.4 µM (active) |  |  |  |  |  |  |  |  | 
10 | CC(=O)N[C@@H](CCC(N)=O)C(=O)O | inactive | inactive | inactive | inactive | inactive | inactive |  |  |  |  | 
11 | C=CCOCC(O)CS(=O)(=O)O (stereo unspecified) | inactive | 80.8 µM (active) | inactive | inactive | inactive | inactive |  |  |  |  | 
12 | Oc1cc(O)c2c(c1)O[C@H](c1ccc(O)c(O)c1)[C@H](O)C2 | inactive | inactive | inactive | inactive | inactive | inactive |  |  |  |  | 
13 | C=C[Si](OC)(OC)OC | inactive | inactive | inactive | 34.2 µM (active) | inactive | inactive |  |  |  |  | 
14 | Cc1nc(-c2ccc(OCC(C)C)c(C#N)c2)sc1C(=O)O | inactive | inactive | 17.4 µM (active) | inactive | inactive | inactive |  |  |  |  | 
15 | C=C(C)[C@@H]1CCC2=CC(=O)C[C@@H](C)[C@]2(C)C1 | inactive | 6.33 µM (active) | 39.9 µM (active) | inactive | inactive | inactive |  |  |  |  | 
16 | CNc1ncnc2nc[nH]c12 | inactive | inactive | inactive | inactive | inactive | inactive |  |  |  |  | 

Row | Structure (SMILES) | Potency [1] | Potency [2] | Potency [3] | Potency [4] | Potency [5] | Potency [6] | activity change, negative = inhibition [1] | activity change, negative = inhibition [2] | activity change, negative = inhibition [3] | activity change, negative = inhibition [5] | activity change, negative = inhibition [6]
17 | CN(C)N=Nc1ccccc1 | inactive | inactive | inactive | inactive | inactive | inactive |  |  |  |  | 
18 | CC(C)[C@H](N)C(=O)OCCOCn1cnc2c(=O)[nH]c(N)nc21 | inactive | inactive | inactive | inactive | inactive |  |  |  |  |  | 
19 | OCCN1C[C@H](O)[C@@H](O)[C@H](O)[C@H]1CO | inactive | inactive | inactive | inactive | inactive | inactive |  |  |  |  | 
20 | C=CCOc1nc(OCC=C)nc(OCC=C)n1 | 39.9 µM (active) | 1.78 µM (active) | 15.9 µM (active) | 6.33 µM (active) | inactive | 12.6 µM (active) |  |  |  |  | 
21 | Nc1ncnc2c1ncn2Cc1c(F)cccc1Cl | inactive | inactive | inactive | inactive | inactive | inactive |  |  |  |  | 
22 | O=C(O)c1ccc[n+]([O-])c1 | inactive | inactive | inactive | inactive | inactive | inactive |  |  |  |  | 
23 | Nc1nc2c(ncn2CCC(CO)CO)c(=O)[nH]1 | inactive | inactive | inactive | inactive | inactive | inactive |  |  |  |  | 
24 | CCCCC=O | inactive | 71 µM (active) | 79.6 µM (active) | inactive | inactive | inactive |  |  |  |  | 
25 | COC(=O)C1=C(C)NC(C)=C(C(=O)OCC(C)=O)C1c1ccccc1[N+](=O)[O-] (stereo unspecified) | inactive | 5.49 µM (active) | 13.8 µM (active) | 2.45 µM (active) | inactive |  |  |  |  |  | 
26 | CC1(C)SC(C)(C)SC(C)(C)S1 | inactive | inactive | inactive | inactive | inactive | inactive |  |  |  |  | 
27 | NC(=O)c1ncn([C@@H]2O[C@H](CO)[C@@H](O)[C@H]2O)c1N | inactive | inactive | inactive | inactive | inactive | inactive |  |  |  |  | 
28 | CC(O)CN(CCCN(C)C)CCCN(C)C (stereo unspecified) | inactive | inactive | inactive | inactive | inactive | inactive |  |  |  |  | 
29 | CC1=CC(=O)CCC1 | inactive | inactive | inactive | inactive | inactive | inactive |  |  |  |  | 
30 | COc1cccc(OC)c1 | inactive | inactive | inactive | inactive | inactive | inactive |  |  |  |  | 
31 | CCCCCCCCCCCCCCC | inactive | inactive | inactive | inactive | inactive | inactive |  |  |  |  | 
32 | CCN1CCN(c2cc3c(cc2F)c(=O)c(C(=O)O)cn3C2CC2)CC1 | inactive | inactive | inactive | inactive | inactive | inactive |  |  |  |  | 
